Screens (PubChem)
hgDAF-12 ag – agonists of H. glycines DAF-12 nuclear receptor | HEK293 GAL4-hgDAF12 UAS-luciferase reporter, agonist luminescence; normalized to butyrate control | activation, % at 6.8 µM | 1.8% of 370,000 active;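 active = activation above a cutoff set at the mean of all screened compounds plus 3 SD, cut at about 10% in these data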
DAX1 inh – inhibitors of DAX1 repression of SF-1 activated StAR promoter; HEK293T StAR-luciferase reporter, SF-1/DAX-1 repression relief; inhibition, % at 6.8 µM; 1.1% of 370,000 active;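 active = inhibition above the mean over all tested compounds plus 3 SD, cut at about 3.6% in these data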;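 note: higher inhibition means more luminescence from relief of DAX-1 repression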
SMARCA2 activ – increases SMARCA2 function in MMTV reporter cells; AID 652017; activation, % at 9.1 µM; MG213 cells, MMTV-luciferase reporter, dexamethasone, overnight; 1% of 370,000 active; in the data active = activation above about 7.8%
hcDAF-12 act – H. contortus DAF-12 activation, primary screen. HEK293 hcDAF-12 lit1-tk-luc reporter, luminescence; 0% DMSO, 100% Δ7-dafachronic acid. activation, % at 6.8 µM. 1.4% of 370,000 active;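 active = activation above the mean of all tested compounds plus 3 SD, cut at about 5.5% in these data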
ssDAF12 agonist – activates DAF-12 receptor from parasite S. stercoralis. HEK293 ssDAF-12/GRIP1 lit1-tk-luc reporter, luminescence; % of 3 µM dafachronic acid response. activation, % at 6.8 µM. 1% of 370,000 active. AID 652126;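 active = activation above the mean over all tested compounds plus 3 SD, cut at about 0.9% in these data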
DAX1 inh confirm – NR0B1 (human) inhibition, confirmation; shares compounds with DAX1 inh; HEK293T StAR-promoter luciferase reporter, SF-1/DAX-1 repression; inhibition, % at 6.8 µM; 87% of 2,400 active;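 active = inhibition above the average of every tested compound plus 3 SD, cut at about 3.8% in these data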;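 note: active compounds raise luminescence by relieving repression of the StAR reporter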
Target sequence (P51843 whole entry, looked up): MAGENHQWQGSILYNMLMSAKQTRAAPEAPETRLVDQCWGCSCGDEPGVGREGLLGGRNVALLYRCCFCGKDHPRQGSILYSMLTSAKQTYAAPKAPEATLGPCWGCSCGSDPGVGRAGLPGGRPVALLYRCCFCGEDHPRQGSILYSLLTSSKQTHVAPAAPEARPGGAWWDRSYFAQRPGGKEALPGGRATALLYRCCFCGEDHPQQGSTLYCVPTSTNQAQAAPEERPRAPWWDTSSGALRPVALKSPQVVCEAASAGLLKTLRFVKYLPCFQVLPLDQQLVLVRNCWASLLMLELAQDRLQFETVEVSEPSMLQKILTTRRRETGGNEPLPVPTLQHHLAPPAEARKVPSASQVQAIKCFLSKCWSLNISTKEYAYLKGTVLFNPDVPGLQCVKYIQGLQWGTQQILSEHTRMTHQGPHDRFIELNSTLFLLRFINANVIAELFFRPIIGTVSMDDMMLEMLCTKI
SF1 mutant ctr – counter-screen for DAX1 inhibitors: nonselective inhibitors with SF-1 AF2 mutant; shares compounds with DAX1 inh; HEK293 StAR-luciferase, luminescence; inhibition, % at 6.8 µM; 78% of 2,400 active;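 active = inhibition above the mean of all tested compounds plus 3 SD, cut at about 3% in these data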
Numbers stand for hits; – = inactive; · = not tested or not shown. Compounds with a hit are over-represented: about 4.2% of the library has one in this group of screens.

SMILES	hgDAF-12 ag	DAX1 inh	SMARCA2 activ	hcDAF-12 act	ssDAF12 agonist	DAX1 inh confirm	SF1 mutant ctr
COc1cccc(NC(=O)c2ccc(NC(=O)C(C)(C)C)cc2)c1	–	–	–	–	–	·	·
COc1cccc(OC)c1C(=O)Nc1nc2ccc(S(C)(=O)=O)cc2s1	–	–	–	–	–	·	·
Cc1ccc(OCCn2c(CCNC(=O)C3CCCCCC3)nc3ccccc32)cc1	–	·	·	–	–	·	·
CC(=O)N(C)c1ccc(C=C2C=Cc3ccccc32)cc1	–	4.9	–	6.2	–	–	–
O=C(O)c1cccc(NC(=S)NC(=O)c2ccc3ccccc3c2)c1	–	11	–	–	–	8.0	4.4
CCCn1c(C)cc(C(=O)COC(=O)c2cc(=O)[nH]c3ccccc23)c1C	10.9	5.4	–	6.5	–	9.3	3.1
COc1cc([C@@H]2c3cc4c(cc3[C@H](O)[C@H]3COC(=O)[C@H]23)OCO4)cc(OC)c1OC	–	11.6	–	–	–	14.9	–
COc1ccc2nc(SCC(=O)/C(C#N)=C(\C)N)[nH]c2c1	–	4.8	–	5.8	–	14	8.8
COc1cccc(OCc2cc(C(=O)N(C)Cc3nccn3C)no2)c1	–	5.4	–	–	–	6.8	4.6
COc1ccc(N)cc1-n1cnnn1	–	–	–	–	–	·	·
O=C(Nc1ccc(CN2CCOCC2)cc1)c1cc2ccccn2n1	–	6.2	–	–	–	9.8	3.0
CCOC(=O)[C@]12CCCC=C1N(Cc1ccc(Cl)cc1Cl)C(=O)[C@H](CC(=O)NCCc1ccccc1OC)C2	–	–	–	–	–	·	·
CCn1cc(Br)c(C(=O)Nc2ccc(OC)cc2)n1	–	–	–	–	–	·	·
COc1cc(NC(=O)c2ccc([N+](=O)[O-])o2)ccc1NC(=O)c1ccco1	–	–	–	–	–	·	·
Cc1oc(-c2ccccc2)cc1C(=O)Nc1ccccc1	–	–	–	–	–	·	·
COC(=O)CN1CCN(C(=O)c2csc(N3CCOCC3)n2)CC1	–	–	–	–	–	·	·
O=C1SC(SC(=Nc2ccccc2)Nc2ccccc2)C(=O)N1c1ccccc1 (stereo unspecified)	13	5.9	–	–	–	–	–
O=S1(=O)CC(N2CC=CC2)CN1Cc1cn(Cc2ccc(F)cc2)nn1 (stereo unspecified)	–	5.2	–	–	–	–	–
Nc1nonc1N/N=C/c1c(O)ccc2ccccc12	–	–	–	–	–	·	·
O=C(N[C@@H](Cc1cccnc1)C(=O)N1CCC[C@H]1C(=O)NC1CCCC1)c1ccc(Cl)c(Cl)c1	–	–	–	–	–	·	·
COCCCn1c(=O)/c(=C\c2ccccc2OC(C)C)s/c1=C(/C#N)C(=O)Nc1ccc(C(=O)O)cc1	–	–	–	–	–	·	·
CCCCN1CCS(=O)(=O)N(Cc2cn(Cc3ccccc3Br)nn2)C(C(=O)OC)C1 (stereo unspecified)	–	–	–	–	–	·	·
C/C(=N\NC(=O)c1ccco1)c1ccc(NC(=O)c2cccs2)cc1	11.0	4.7	–	–	–	–	–
O=c1[nH]n(-c2ccc(F)cc2)c2ncccc12	–	–	–	–	–	·	·
CCCCC(=O)N1CCN(c2nc3ccc(F)cc3s2)CC1	–	5.2	–	–	–	–	3.8
SMILES	hgDAF-12 ag	DAX1 inh	SMARCA2 activ	hcDAF-12 act	ssDAF12 agonist	DAX1 inh confirm	SF1 mutant ctr
O=S1(=O)CC(N2CCN(CC3CC3)CC2)CN1Cc1ccc(F)cc1 (stereo unspecified)	–	5.9	–	–	–	–	–
CC(=O)c1sc(NC(=O)c2ccc3c(c2)OCO3)nc1C	12	9.4	–	–	–	9.5	6.5
C[C@H]1[C@@H](NC(=O)c2cccc(C(F)(F)F)c2)CC[C@@]23CCCN2C(=O)CCC[C@@H]13	–	·	·	–	–	·	·
O=C(NC(=S)Nc1ccc2nc[nH]c2c1)c1ccccc1	–	6.5	–	–	–	5.9	3.1
COc1ccc(C2=NN3C(C2)c2ccccc2OC3c2cccs2)cc1 (stereo unspecified)	23	4.5	–	7.9	–	12	7.6
COc1ccc(C(=O)NNC(=O)C(=O)Nc2ccc(C)cc2)cc1	–	–	–	–	–	·	·
CCOC(=O)c1c(C)[nH]c(C(=O)OCc2ccc(F)cc2)c1C	–	5.7	–	–	–	7.5	5.8
NS(=O)(=O)c1ccc2nc(NC(=O)c3ccncc3)sc2c1	–	–	–	–	–	·	·
CC(C)CN1C(=O)C[C@]2(C(=O)N(C)c3ccc(NC(=O)C(F)(F)F)cc32)C1c1ccccc1 (stereo partly specified)	–	–	–	–	–	·	·
O=C1CC(/C=C/c2cccnc2)=Nc2ccccc2N1	–	–	–	–	–	·	·
COC(=O)CSc1nnc(NC(=O)c2ccc3c(c2)OCO3)s1	–	4.7	–	–	–	8.7	3.5
C/C(=N\NC(=O)c1ccccc1O)c1ccc(NC(=O)Cc2ccccc2)cc1	–	7.2	–	–	–	6.3	3.6
CC(=Nc1ccccc1)C1=C(O)C(Cc2ccccc2)NC1=O (stereo unspecified)	–	8.2	–	–	–	31	–
O=C(/C=C/c1cccs1)Nc1scc(-c2ccccc2)c1C(=O)O	13	4.7	–	–	–	7.3	3.6
Cc1cc(N2CCN(CC(C)(C)O)C[C@H]2C)ccc1N1CCN(CC(C)(C)O)[C@@H](C)C1	–	–	–	–	–	·	·
COc1cc(C(=O)N/N=C(\C)c2ccc(NC(=O)Cc3ccccc3)cc2)ccc1O	–	6.9	–	–	1.1	6.2	4.2
COCC(=O)N/N=C\c1ccccc1OC/C=C/c1ccccc1	11	8.1	–	–	–	–	4.8
CCOc1ccc(C(=O)COC(=O)c2nc3nccc(C)n3n2)cc1	–	4.9	–	–	–	–	–
O=C(c1ccco1)N1CCN(C(=O)c2ccco2)C1=S	–	–	–	–	–	·	·
COc1ccc(CC(/C=C/c2ccc(F)cc2)c2ccccc2)cc1 (stereo unspecified)	–	–	–	–	–	·	·
CC(C)c1ccc2nc(N)sc2c1	11	5.9	–	5.8	–	11	6.6
COCCCNC(=O)C[C@H]1C[C@H](C(=O)N2CCOCC2)[C@@]2(CCC3CCCC3)c3[nH]c4cc(-c5ccco5)ccc4c3CCN2C1=O	–	5.8	–	–	–	–	–
O=C(NC(=S)Nc1ccc2ncccc2c1)c1ccccc1	12	4.8	–	–	–	7.7	5.8
COC(=O)c1cccc(CN2C(=O)C(C)Oc3ccc(C)cc32)c1 (stereo unspecified)	–	–	–	–	–	·	·
